# Marburg entry inh: inhibitors of Marburg virus binding or cell entry. Marburg virus pseudotyped entry inhibition, cell reporter. Potency, µM (doses to about 37.8 µM), hits mostly inhibitors. hit rate 1.8% among 300,000; calls by dose curve; tested in HEK293 cells
# FMDV inh: antivirals against foot and mouth disease virus; FMDV antiviral cell-based qHTS; Potency, µM (top dose mostly 57.9 µM), actives largely listed as inhibitors; hit rate 1.2% among 410,000; calls by dose curve; tested in HEK293T cells; further: read-out not given here; nearly all actives have a fitted effect of over 45% in size
# HCMV inh: inhibitors of human cytomegalovirus; HFF cells, HCMV-luciferase reporter, 72 h; hits give low values; activity change, negative = inhibition, % at 57.5 µM; hit rate 4.5% among 410,000; AID 1259415; in the data active means activity change below about -60%; inconclusive means no clear call, values can overlap the other calls; inactive means above about -39%
#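 Luciferase read-out from HCMV-luciferase-infected HFFs (MOI 1 PFU/cell) 72 h post infection at 37C; compounds added after 16 h cell attachment; activity normalized between buffer-only basal and Salinomycin (10uM) inhibitor controls.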
# LASV entry inh: Lassa virus entry inhibition | Potency, µM (series often up to 37.9 µM), hits mostly inhibitors | AID 540256 | hit rate 1.2% among 300,000 | Lassa virus pseudotype entry inhibition, cell reporter; calls by dose curve; tested in HEK293 cells; further: nearly all actives have a fitted effect of over 50% in size
# SARS PLpro yeast: inhibitors of SARS-CoV papain-like protease in yeast | S. cerevisiae expressing SARS-CoV PLpro, growth rescue | hit rate 0.19% among 330,000 | Potency, µM (titrated, usually from 32.9 µM), usual class: activators; calls by dose curve; further: nearly all actives have a fitted effect of over 55% in size
# HCV inhibitor: blocks hepatitis C virus; AID 651820; hit rate 3.4% among 340,000; Huh7.5.1 HCVcc-Cre infection, luciferase reporter, 44 h; Potency, µM (highest dose often 41.8 µM), actives largely listed as inhibitors; active means well fitted inhibition curve with a large enough effect; inconclusive means small, poorly fitted or top-dose-only effect, or another doubt; inactive means no such curve, though single readings can be large or run the other way
#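 Whole-lifecycle infectious HCVcc-Cre system; cells 1,000/well, compound then virus (~0.5 moi) added 4 h after plating, 44 h culture. Luciferase read 15 sec following 15 min substrate incubation, room temp.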
# Hits are given with their value; . = inactive; ? = inconclusive; / = no result given; [ ] = another dose, or the depositor's remark. Rows were chosen to be rich in hits. Some 8% of all compounds tested hit in one or more screens of this group.
SMILES,Marburg entry inh,FMDV inh,HCMV inh,LASV entry inh,SARS PLpro yeast,HCV inhibitor
COC(=O)C1C(c2ccccc2)C(C(=O)OCc2ccco2)C1c1ccccc1 (stereo not given),21µM,.,.,?,.,?
CCc1nc(C)cc2c1sc1ccccc12,.,.,.,.,.,?
Cc1ccsc1/C=N\NC(=O)c1n[nH]c2c1CCC2,2.82µM,.,.,6.31µM,.,?
O=C(Cn1cnc2ccccc21)Nc1ccc2c(c1)OCCCO2,/,.,?,/,.,11.2µM
C/C(N)=C(/C#N)C(=O)CSc1nnc(-c2ccccc2Br)o1,6.31µM,.,.,?,.,.
COc1ccc(C2Nc3ccccc3-c3nnc(SC)nc3O2)cc1C (stereo not given),.,.,.,.,/,/
CCOC(=O)c1c(NC(=O)Cc2ccccc2)sc2c1CCN(C)C2,/,.,.,/,?,?
O=[N+]([O-])c1cccnc1N1CCN(c2ccccc2F)CC1,.,.,-60.7,.,.,.
COc1ccc(C(=O)CSc2nc3ccccc3n2CC(=O)c2ccccc2)cc1,.,/,-66.4,.,.,?
CCN(C(=O)c1cc2c(=O)oc3ccc(C)cc3c2s1)c1ccccc1C,.,?,.,.,/,/
O=[N+]([O-])c1ccc(-c2nc(C(Cl)Cl)c3ccccc3n2)cc1,?,.,-102.4,?,.,2µM
CCc1ccccc1NS(=O)(=O)c1ccc2[nH]cc(C(=O)NCC3CCCO3)c(=O)c2c1 (stereo not given),.,.,.,.,.,.
Cc1nn(-c2ccccc2)c(C)c1/C=N/NC(=O)c1cc(-c2cccs2)[nH]n1,?,?,-89,?,.,?
CC1CCN(c2nc(-c3ccccc3O)nc3ccccc23)CC1,.,.,.,.,.,?
COc1cccc(Cn2c(=O)ccc3ccccc32)c1,/,.,-81.0,/,.,.
c1ccc(-c2noc(-c3ccc4c(c3)OCO4)n2)nc1,?,/,-80.7,0.411µM,.,?
CCN(CC)c1ccc(-n2c(C)c(C(C)=O)c(C(C)=O)c2C)cc1,?,?,-62.6,?,.,.
CCCn1c(=O)n(-c2ccccc2Cl)c(=O)c2sc3ccccc3c21,.,.,.,.,/,/
CCc1nc(SCC(=O)N2CC(=O)Nc3ccccc32)c2c(C)c(C)sc2n1,?,/,.,.,.,.
Cc1cccc(-n2c(/C=C/c3ccccn3)nc3ccccc3c2=O)c1,/,?,-101,/,.,?
Fc1cccc(NC(=S)NNc2ccccc2)c1,/,.,?,/,.,.
COc1cccc(C(=O)Nc2cccc(-c3cn4c(C)csc4n3)c2)c1OC,/,.,.,.,/,/
CCCn1c2ccccc2c2cnn(CC(=O)NCCCN3CCN(c4ccccc4)CC3)c(=O)c21,/,.,.,/,.,11.2µM
CN(C)S(=O)(=O)c1ccc(C(=O)NCCSc2c(-c3ccc(Br)cc3)[nH]c3ccccc23)cc1,?,?,.,?,/,/
CCOc1cc(NC(=S)NCC2CCCO2)c(OCC)cc1NC(=O)c1ccc(C)cc1 (stereo not given),.,.,.,.,.,?
SMILES,Marburg entry inh,FMDV inh,HCMV inh,LASV entry inh,SARS PLpro yeast,HCV inhibitor
COc1ccc(C)cc1N(C)C(=O)c1c2c(nc3ccccc13)C(=O)N(C1CCCCC1)C2,/,.,.,.,/,/
COc1ccc(CCNC(=O)Cn2nnc(-c3cccc(C(F)(F)F)c3)n2)cc1OC,.,.,.,.,/,/
Clc1ccc2c(c1)C(C1=NCCN1)c1ccccc1CS2 (stereo not given),1.3µM,.,.,?,.,?
CC[n+]1c(C)cc2c(sc3ccccc32)c1C,/,.,-100.7,/,.,?
COc1ccc(-c2sc3ccccc3c2C#CC2(O)CCCCC2)cc1,/,.,.,/,.,?
Cn1c(/C(C#N)=C/c2ccncc2)nc2ccccc21,/,16µM,.,/,.,.
CCCCCOC(=O)C1C(c2ccccc2)C(C(=O)O)C1c1ccccc1 (stereo not given),.,.,-93,.,.,.
COc1ccc(OCC2c3cc(OC)c(OC)cc3CCN2C(=O)c2ccc(F)cc2)cc1 (stereo not given),/,.,.,.,/,/
Cn1c(=O)oc2ccc(S(=O)(=O)Nc3ccc(Cl)cc3[N+](=O)[O-])cc21,/,/,-62.3,/,/,/
Cc1cccc(COc2ncnc3nc[nH]c23)c1,.,.,.,?,.,4µM
CCn1c2c(c(=N)c3c1CCC3)CCCC2,?,.,-67,.,.,.
O=C(NCc1ccc(F)c(F)c1)c1cnc(N2CCN(CCc3ccccc3)C2=O)o1,/,/,.,/,/,/
O=S(=O)(c1ccccc1)N1CCN(CC2CC3C=CC2C3)CC1 (stereo not given),/,.,-102.0,/,.,.
CCOc1ccc(-c2cc(CCCC(=O)NCCc3ccc(SC)cc3)no2)cc1,.,.,.,?,/,/
Oc1ccccc1N=N/C(=N/Nc1ccccc1O)c1ccccc1,/,.,.,/,.,.[8.37 µM]
Cc1cc(NC(=O)c2coc(=O)c(Br)c2)ccc1C(C)C,?,1µM,.,.,.,.
ON=C(CCc1ccccc1)CCc1ccccc1,.,.,-75,?,/,.
CC(=O)c1ccc(F)c(-c2cc(C)cc3c2OC(CNC(=O)c2cccnc2)C3)c1 (stereo not given),/,.,/,/,/,/
CC(=O)C1=C(O)C(=O)N(c2ccc(Br)cn2)C1c1cccc([N+](=O)[O-])c1 (stereo not given),/,.,-105,/,.,.
CSCCC(NC(=O)c1ccccc1Cl)C(=O)NCC(c1ccco1)N1CCCCC1 (stereo not given),?,.,.,.,.,.
COS(C)(=O)=O,/,.,/,/,/,/
O=C(c1ccc(F)cc1)c1cc2ccc(O)cc2oc1=O,?,.,.,.,.,.
COc1ccccc1C1CN(CCNC(=O)c2ccc3c(c2)OCCO3)Cc2ccccc2O1 (stereo not given),/,.,/,/,/,/
CCCCc1nc2ccccc2c(=O)n1NC(=O)c1c(O)c2c(n(CC(C)C)c1=O)CCCC2,.,.,-79,.,?,.
CC(C)(C)c1ccc(-c2nc(-c3ccncc3)no2)cc1,?,?,-70,?,.,.
SMILES,Marburg entry inh,FMDV inh,HCMV inh,LASV entry inh,SARS PLpro yeast,HCV inhibitor
COc1cc(/C=C/c2cc[n+](C)cc2)ccc1OCC(=O)Nc1ccc(Cl)c(Cl)c1,?,.,-91.2,.,.,.
CCC(C)Nc1nc(N)c([N+](=O)[O-])c(NCc2ccccc2)n1 (stereo not given),/,?,.,/,.,11.2µM
CCN(CC)CCCn1c2c(c(SCC(=O)Nc3cc(C)cc(C)c3)nc1=O)CCC2,/,.,.,/,/,/
Cn1cncc1C#Cc1c(-c2ccc(S(C)(=O)=O)cc2)sc2ccccc12,/,?,.,/,.,.
CCCCNC(=S)N/N=C/c1cc(C)ccc1C,.,.,.,?,?,.
COCCn1c(SCC(=O)c2ccccc2)nc2c(c1=O)SC(C)C2 (stereo not given),.,/,.,.,.,.
O=C(NCCNC(=O)c1cccnc1)c1cccnc1,/,.,/,/,/,/
O=C(Nc1ccc(F)cc1F)N1CCCN(c2ccc([N+](=O)[O-])cn2)CC1,.,?,?,.,.,?
CCNc1ncc2nc(C)c(=O)n(Cc3cccs3)c2n1,/,.,/,/,/,/

# High-throughput results: PubChem BioAssay, National Center for Advancing Translational Sciences (NCATS)
